Assay outcomes deposited in PubChem by National Center for Advancing Translational Sciences (NCATS).
IDH1 R132H inh: blocks human mutant IDH1 R132H enzyme; Potency, µM (titrated, usually from 76.6 µM), most hits filed as inhibitors; O75874; AID 602179; hit rate 0.093% among 390,000; IDH1-R132H enzyme, NADPH consumption, diaphorase/resazurin fluorescence; also: nearly all actives have a fitted effect of over 65% in size
Target sequence (O75874 whole entry R132H, stated change not applied): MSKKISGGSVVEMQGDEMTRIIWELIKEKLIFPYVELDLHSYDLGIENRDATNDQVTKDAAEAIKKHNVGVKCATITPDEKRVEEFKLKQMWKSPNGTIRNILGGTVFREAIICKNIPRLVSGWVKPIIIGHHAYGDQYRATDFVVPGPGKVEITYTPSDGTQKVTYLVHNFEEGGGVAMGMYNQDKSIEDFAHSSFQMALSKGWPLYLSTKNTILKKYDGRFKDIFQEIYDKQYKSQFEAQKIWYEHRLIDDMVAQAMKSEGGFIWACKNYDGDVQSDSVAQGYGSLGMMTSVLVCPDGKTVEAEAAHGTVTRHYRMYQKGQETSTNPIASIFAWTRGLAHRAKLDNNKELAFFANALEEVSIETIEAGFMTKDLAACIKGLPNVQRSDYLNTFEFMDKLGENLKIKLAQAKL
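IDH1-R132H (0.5 ug/mL) preincubated 30 min with compound, then NADPH (0.016 mM) and alpha-KG (2 mM) added; 80 min at RT, pH 7.5. Remaining NADPH coupled via diaphorase/resazurin to fluorescence (540/590 nm); concentration-response curves normalized to no-enzyme control.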
A549 tox-1: A549 cytotoxicity, counter-screen for Nrf2 inhibitors; A549 ARE-Fluc cells, CellTiter-Fluor viability, 18-24 h; Potency, µM (titrated, usually from 46 µM), most hits filed as inhibitors; hit rate 0.16% among 390,000; AID 504648
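Cytotoxicity counterscreen: CellTiter-Fluor fluorescence was measured in A549 ARE_Fluc cells after 18-24 h of compound exposure in a concentration series. The subsequent BugLite luminescent read reports ARE-luciferase activity.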
Nrf2 ARE act: Nrf2 pathway activation | AREc32 ARE-luciferase reporter (MCF7-derived line), luminescence, 24 h | Potency, µM (top dose mostly 46.1 µM), usual class: activators | hit rate 0.31% among 410,000 | AID 624171; also: nearly all actives have a fitted effect of over 65% in size
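Reporter line AREc32 (ARE-Fluc), seeded overnight in OPTI-MEM with 5% FBS; compound pin-transferred, 24 hr at 37 deg C, 5% CO2; luminescent read-out.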
Anesthetic bind: candidate novel general anesthetic via apoferritin binding | P02791 | apoferritin/1-aminoanthracene competitive binding, fluorescence | Potency, µM (titrated, usually from 77.5 µM), most hits filed as inhibitors | hit rate 0.074% among 350,000 | AID 485281; also: nearly all actives have a fitted effect of over 20% in size
Target sequence (P02791 2-175 limits assumed): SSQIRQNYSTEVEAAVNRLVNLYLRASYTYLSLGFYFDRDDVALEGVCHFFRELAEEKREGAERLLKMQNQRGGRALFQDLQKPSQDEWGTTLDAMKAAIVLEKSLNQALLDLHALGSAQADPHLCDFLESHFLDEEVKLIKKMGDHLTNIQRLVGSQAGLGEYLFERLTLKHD
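In PBS, apoferritin at 10 uM is loaded with 1-AMA from a 50% saturated solution. After 10 min of compound exposure at ambient temperature, reduced 535 nm fluorescence indicates probe displacement.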
Nrf2 block: blocks Nrf2 signaling; Potency, µM (top dose mostly 46 µM), actives largely listed as inhibitors; A549 ARE-Fluc reporter, luciferase luminescence, 18-24 h; hit rate 2.1% among 360,000; also: nearly all actives have a fitted effect of over 60% in size
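In this cell-based qHTS, ARE-driven firefly luciferase in A549 cells reports Nrf2 activity; the luminescent signal after BugLite lysis is the measured value, with a prior CellTiter-Fluor read for cell health.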
Giardia kill: Giardia lamblia killing; AID 540267; activity change, % at 7.66 µM, hits read low; hit rate 0.15% among 340,000; Giardia lamblia trophozoite viability; in the data active = activity change below about -80%; inconclusive = between about -30% and that limit;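 also: parasites exposed to compound for two days anaerobically before the ATP read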
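Media and compound were dispensed first, then trophozoites at 100 cells/well; plates sat 48 hrs at 37 deg C without oxygen before ATP luminescence reagent was added and read after 15-30 min at room temperature.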
FLuc enzyme inh: firefly luciferase inhibition, Nrf2 hit validation | shares compounds with Nrf2 block | purified firefly luciferase, luminescence inhibition | Potency, µM (highest dose often 57.5 µM), actives largely listed as inhibitors | hit rate 4% among 1,400 | AID 720522; also: nearly all actives have a fitted effect of over 65% in size
A549 tox-2: counter-screen for Nrf2 inhibitors: cytotoxicity in A549 ARE cells. A549 ARE-Fluc cells, cytotoxicity counterscreen. AID 720523. shares compounds with Nrf2 block. hit rate 2% among 1,400. Potency, µM (series often up to 46.1 µM), actives largely listed as inhibitors;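 also: cells exposed to compounds for 18 to 24 hours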
ARE-Fluc inh: Nrf2 inhibition confirmed, A549 ARE-luciferase; shares compounds with Nrf2 block; Potency, µM (highest dose often 46.1 µM), hits mostly inhibitors; hit rate 74% among 1,400; AID 720524; A549 ARE-firefly luciferase reporter, luminescence; also: nearly all actives have a fitted effect of over 65% in size
A number is an active result; n = inactive; u = inconclusive; x = not tested or not shown. An excerpt weighted towards active compounds, which were near 2.3% of everything screened. Unless noted, calls follow the shape of the dose curve; as a rule, active = well fitted curve in the direction sought with a large enough effect; inconclusive = small, poorly fitted or top-dose-only effect, or another doubt; inactive = no such curve, though single readings can be large; an effect the other way counts as inactive or inconclusive.

SMILES	IDH1 R132H inh	A549 tox-1	Nrf2 ARE act	Anesthetic bind	Nrf2 block	Giardia kill	FLuc enzyme inh	A549 tox-2	ARE-Fluc inh
Cc1[nH]c(=O)n(C(C)(C)C)c(=O)c1Cl	x	x	x	n	x	x	x	x	x
CCCCNS(=O)(=O)c1ccc(OCC(=O)N2CCN(Cc3ccc4c(c3)OCO4)CC2)cc1	n	u	n	n	4.6µM	n	n	n	u
CO/C1=C\C(C)=C\[C@@H](C)[C@@H](O)[C@@H](C)C/C(C)=C/C=C/[C@H](OC)[C@@H]([C@@H](C)[C@@H](O)[C@H](C)[C@@]2(O)C[C@@H](O)[C@H](C)C(C(C)C)O2)OC1=O (some centres not stated)	x	x	x	n	x	x	x	x	x
C=CCn1c(O)c(C(C)=NCc2cc(OC)cc(OC)c2)c(=O)[nH]c1=O	n	n	n	n	7.3µM	n	n	n	15µM
CCN(CC)C1=NC(=[N+](CC)CC)c2ccccc21	n	u	n	n	2.1µM	n	n	n	4.6µM
CCN(CC)C(=O)c1ccc(NC(=O)c2cc(S(=O)(=O)N3CCCCCC3)ccc2OC)cc1	n	n	n	x	u	n	x	x	x
C[C@]12CCC3C(CCC4=CC(O)CC[C@@]43/C=N/O)C1(O)CCC2C1=CC(=O)OC1 (some centres not stated)	n	n	n	n	u	n	x	x	x
CC12CCC3C(CCC4(O)CC(O)CCC34C=O)C1(O)CCC2C1=CC(=O)OC1 (configuration not stated)	n	u	n	x	0.46µM	n	n	u	0.41µM
CC(C)(C)c1cc(C=C(C#N)C#N)cc(C(C)(C)C)c1O	n	u	n	x	0.65µM	n	n	u	1.3µM
C[C@H]1C[C@@H](C)C(=O)[C@@H]([C@H](O)CC2CC(=O)NC(=O)C2)C1	n	u	n	n	0.41µM	u	n	n	13µM
CNNC	x	x	x	n	x	x	x	x	x
CC1CC2CCC(O2)C(C)C(=O)OC(C)CC2CCC(O2)C(C)C(=O)OC(C)CC2CCC(O2)C(C)C(=O)OC(C)CC2CCC(O2)C(C)C(=O)O1 (configuration not stated)	x	x	x	n	x	x	x	x	x
O=C(COc1ccc(S(=O)(=O)N2CCOCC2)cc1)N1CCN(Cc2ccc3c(c2)OCO3)CC1	n	n	n	n	u	n	x	x	x
C[C@]12CC[C@H]3[C@@H](CC[C@]4(O)C[C@@H](O)CC[C@]34C=O)[C@@]1(O)CC[C@@H]2C1=CC(=O)OC1	n	u	n	x	0.26µM	u	n	n	0.41µM
Cc1ccc(-c2cc(-c3ccc(C)cc3)[n+](-c3ccccc3)c(-c3ccc(C)cc3)c2)cc1	n	u	n	x	2.6µM	n	n	5.8µM	x
CCc1ccc(-c2nc(CSCC(=O)N3CCN(c4ccc(F)cc4)CC3)c(C)o2)cc1	n	n	n	n	7.3µM	x	n	n	x
CC12CC[C@H]3[C@@H](CCC4(O)C[C@H](O)CCC34/C=N/NC(=O)c3ccccc3Cl)C1(O)CCC2C1=CC(=O)OC1 (some centres not stated)	n	n	n	n	n	n	x	x	x
COc1ccc(C[C@H]2NC[C@H](O)[C@H]2OC(C)=O)cc1	n	u	n	n	0.12µM	u	n	n	7.3µM
CCN(CC)C(=O)c1ccc(NC(=O)c2cccc(S(=O)(=O)N3CCN(Cc4ccccc4)CC3)c2)cc1	n	u	n	x	2.1µM	n	n	n	8.2µM
c1ccc(-c2cc(-c3ccccc3)[n+](-c3ccccc3)c(-c3ccccc3)c2)cc1	n	u	n	n	u	n	x	x	x
CCCCC/C=C\C/C=C\C/C=C\C/C=C\CCCC(=O)NC1CC1	x	x	x	n	x	x	x	x	x
COc1ccc(CNC(=O)CSCc2cnn(-c3ccccc3)c2-n2cccc2)cc1OC	n	n	n	n	9.2µM	x	n	n	8.2µM
CC1=CC(O)C(O)C2(C)C1CC1OC(=O)C(O)C3C(C)C(O)C4(O)OCC13C42 (configuration not stated)	n	n	n	x	2.9µM	n	n	n	5.2µM
CN(C)c1ccc(-[n+]2c(-c3ccccc3)cc(-c3ccccc3)cc2-c2ccccc2)cc1	n	u	n	u	2.9µM	n	n	u	3.7µM
CCOC(=O)CN1C(=O)CC(C[C@@H](O)C2C[C@@H](C)C[C@H](C)C2=O)CC1=O (some centres not stated)	x	x	x	n	x	x	x	x	x
SMILES	IDH1 R132H inh	A549 tox-1	Nrf2 ARE act	Anesthetic bind	Nrf2 block	Giardia kill	FLuc enzyme inh	A549 tox-2	ARE-Fluc inh
CC(=O)OC1C(=O)[C@]2(C)C(O)CC3OC[C@]3(OC(C)=O)C2[C@@H](OC(=O)c2ccccc2)[C@]2(O)CC(O)C(C)=C1C2(C)C (some centres not stated)	x	x	x	n	x	x	x	x	x
C=C(CC1(C(C)NP(=O)(c2ccccc2)c2ccccc2)CC1)c1ccccc1 (configuration not stated)	x	x	x	n	x	x	x	x	x
NCCCP(=O)(O)CC1CCCCC1	x	x	x	n	x	x	x	x	x
CC12CCC3C(CCC4(O)CC(O)CCC34C=NO)C1(O)CCC2C1=COC(=O)C1 (configuration not stated)	n	u	n	x	0.058µM	n	n	u	0.1µM
CC(C)C[C@H](NC(=O)[C@H](Cc1ccccc1)NC(=O)CNC(=O)[C@H](CS)N(C(=O)[C@@H](N)Cc1ccc(O)cc1)C(C)(C)C)C(=O)N([C@H](C(=O)O)[C@H](C)O)C(C)(C)C	x	x	x	n	x	x	x	x	x
COc1ccc(C[C@@H]2NC[C@H](O)[C@@H]2OC(C)=O)cc1	x	x	x	n	x	x	x	x	x
COc1ccc(-c2nc(CSCC(=O)N3CCN(c4ccc(F)cc4)CC3)c(C)o2)cc1	n	n	n	n	3.3µM	x	n	n	7.3µM
N#CC(C#N)=Cc1ccc(O)c(O)c1	n	n	n	x	n	n	x	x	x
C=C(C)[C@@]12OC3(c4ccccc4)O[C@@H]1C1[C@@H]4O[C@]4(CO)[C@@H](O)[C@]4(O)C(=O)C(C)=C[C@H]4[C@@]1(O3)[C@H](C)[C@H]2OC(=O)/C=C/C=C/c1ccccc1 (some centres not stated)	n	n	n	x	0.0052µM	n	n	u	0.018µM
C[C@H]1O[C@@H](OC2CC[C@]3(C=O)[C@H]4CC[C@]5(C)[C@@H](C6=CC(=O)OC6)CC[C@]5(O)[C@@H]4CC[C@]3(O)C2)CC2OC(C)(C)OC21 (some centres not stated)	n	u	n	n	0.16µM	n	n	u	0.065µM
